Drawing on PubChem BioAssay AID2153 (The Scripps Research Institute Molecular Screening Center, 2009), this text covers inhibition for nine molecules.

In all, about 2,400 compounds went through this assay and about 2,000 (83%) were called active. The set was probably picked from earlier hits. Not all results are given here. Values without a mark were called inactive.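 Rule for the calls: active = inhibition above the solvent-only control well mean plus 3 SD, limit set per screening run (cut at about 23% in these data); inactive = the rest.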

Guanyl-specific ribonuclease T1 (Aspergillus oryzae (strain ATCC 42149 / RIB 40)), sequence (P00651 whole entry, looked up): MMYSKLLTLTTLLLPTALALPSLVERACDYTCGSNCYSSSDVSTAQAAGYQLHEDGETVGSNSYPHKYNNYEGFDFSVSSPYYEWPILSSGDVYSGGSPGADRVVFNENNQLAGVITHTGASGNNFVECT

This test addresses Guanyl-specific ribonuclease T1 (Aspergillus oryzae (strain ATCC 42149 / RIB 40)) (UniProt P00651). Briefly: blockers of Aspergillus RNase T1 cleavage – biochemical, fluorescence polarization, counter-screen for TPT1 inhibitor project (AID 2153).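 Note: plate controls were DMSO wells with enzyme for no effect and wells without RNase T1 for full effect; inhibitors block cleavage so intact labeled substrate keeps polarization high.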 The settings on record: 1536-well, at 5 µM, active compounds read high. On the technique in general: In fluorescence polarisation assays a small probe gives low polarisation when free and higher when bound to something large.
With `O=C1CC(=O)N(Cc2ccccc2)C(=O)N1CCCCCCN1C(=O)CC(=O)N(Cc2ccccc2)C1=O`, the inhibition (usually the drop in the measured response relative to a control, in per cent) was 34.1% (active). On to `CCCCC(=O)N/N=C/c1c(O)n(CC)c(=S)n(CC)c1=O`, for which the inhibition was 110% (active). For the molecule `CC(C)n1c(=O)c(C=Nc2ccc(Br)cc2)c(O)n(Cc2ccco2)c1=O`, the inhibition is 28.4% (active).

Turning to `O=C1NC(=O)N(Cc2ccco2)C(=O)/C1=C\c1cccn1CCOc1ccccc1`, the inhibition is 11.7%. `CC/C(=N\NC(=O)c1ccccc1O)c1c(O)n(Cc2ccccc2)c(=O)[nH]c1=O`: the inhibition was 35.2% (active). As for `CCN1C(=O)C(=Cc2c(C)n(CC(=O)NCC3CCCO3)c3ccccc23)C(=O)N(CC)C1=S` (centres undefined), the figure is 26.4% (active); as for `COc1ccccc1N=Nc1c(O)[nH]c(=S)[nH]c1=O`, 77.7% (active). As for `O=C1NC(=O)N(Cc2ccco2)C(=O)/C1=C\c1ccc(-c2ccc(F)cc2)o1`, the inhibition was 20.3%. As for `COc1ccc(N2C(=O)/C(=C/c3ccco3)C(=O)NC2=S)cc1`, the figure is 24.8% (active).
